GAA glycogen = inhibitors or activators of human alpha-glucosidase glycogen cleavage; P10253; recombinant GAA, glycogen substrate, Amplex Red glucose oxidase fluorescence; Potency, µM (highest dose often 76.4 µM), without a hit: at the highest dose activity change, negative = inhibition, most hits filed as inhibitors; 0.38% of 300,000 active; AID 2100;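 also: 0% = full enzyme reaction and -100% = no-enzyme basal signal; the screen sought inhibitors and activators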
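Recombinant human alpha-glucosidase (4 nM final) hydrolysed bovine liver glycogen (30 ug) for 40 min at 37 C in pH 5.0 citrate/phosphate with 0.01% Tween-20. Released glucose detected by glucose oxidase/Amplex Red, Ex 573/Em 610 nm. Compounds up to 77 uM; AC50 from Hill fits.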
Luc counter = counter-screen: inhibitors of Kinase-Glo firefly luciferase; AID 1379; 0.28% of 200,000 active; Kinase-Glo luciferase, ATP luminescence, 8 min; Potency, µM (doses to about 38.3 µM), for inactives: at the top dose activity change, negative = inhibition, usual class: inhibitors; Q27757; also: nearly all actives have a fitted effect of over 60% in size
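Recombinant Kinase-Glo luciferase, 10 uM ATP (linear range), luciferin; imidazole pH 7.2 / KCl / MgCl2 / Tween / BSA buffer; 8 min RT; luminescence.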
LMNA splice mod = changes lamin A minigene splicing in HeLa cells | AID 1487 | HeLa LMNA splicing GFP/RFP minigene ratio, 48 h | Potency, µM (series often up to 46.1 µM), for inactives: at the highest dose ratio change, negative = inhibition, actives largely listed as inhibitors | 0.01% of 200,000 active; active = well fitted inhibition curve with a large enough effect in the signal ratio, with a control signal flat, not every such curve was filed as active; inconclusive = small, poorly fitted or top-dose-only effect, or effect the other way, or a change in a side signal; the % refers to the signal ratio
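S3 HeLa stable clones carrying a lamin A-EGFP splicing minigene plus DsRed2 were seeded at 600 cells/well in Opti-MEM with 2% FBS, pin-dosed and incubated 48 h at 37°C. Acumen cytometry (488 nm) gave the GFP/RFP total-intensity ratio.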
aGlu spleen mod = lysosomal alpha-glucosidase (human) modulation | human spleen homogenate, 4-MU-alpha-glucoside fluorescence | 0.006% of 240,000 active | AID 2112 | Potency, µM (doses to about 79.9 µM), for the others: at the highest dose activity change, negative = inhibition, hits mostly inhibitors;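 also: 0% = enzyme with vehicle and -100% = no enzyme basal signal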
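Human spleen homogenate (1 ug) with 4-methylumbelliferyl-alpha-D-glucopyranoside (1 mM final) in 50 mM citrate/phosphate pH 5.0, 0.01% Tween-20; 40 min at 37 C. Stopped at pH 10; 4-MU fluorescence Ex 365/Em 440 nm; AC50 by Hill fit.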
GAA inh = alpha-glucosidase (human) inhibition; 0.005% of 200,000 active; P10253; AID 1466; purified human GAA, 4-MU-alpha-glucoside fluorescence; Potency, µM (highest dose often 76.9 µM), without a hit: at the top dose activity change, negative = inhibition, most hits filed as inhibitors;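 also: plate controls were uninhibited enzyme wells for no effect and no-enzyme background for full effect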
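Fluorescence at Ex 365/Em 440 nm from 4-methylumbelliferone reported enzyme activity after 20 min at room temperature. Reactions used 4 nM enzyme and 400 uM substrate at pH 5.0; curves fitted with the Hill equation.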
N370S GC = inhibitors or activators of N370S glucocerebrosidase for Gaucher disease. Potency, µM (top dose mostly 59.4 µM), without a hit: at the highest dose activity change, negative = inhibition, hits mostly inhibitors. N370S GC spleen homogenate, 4MU-glucoside fluorescence. P04062. 0.092% of 330,000 active;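 also: 0% = full enzyme activity and -100% = no enzyme basal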
* marks the source's active call; other numbers are inactive results; [ ] = remark or other dose. Rows were chosen to be rich in hits. Some 0.52% of all compounds tested hit in one or more screens of this group. Unless noted, calls follow the shape of the dose curve; as a rule, active = well fitted curve in the direction sought with a large enough effect; inconclusive = small, poorly fitted or top-dose-only effect, or another doubt; inactive = no such curve, though single readings can be large; an effect the other way counts as inactive or inconclusive. Unless noted, % is scaled to controls: 0 for no effect and ±100 for the full control effect; potency is read from the fitted curve at half-maximal effect.

Screening O=C1CC(c2ccc(O)c(O)c2)Oc2c1ccc(O)c2O (stereo unspecified) returned GAA glycogen 11µM*, aGlu spleen mod -2% and N370S GC -6%.
COc1ccc(CNC(=O)CCc2cn(C)c3ccccc23)cc1 was read as GAA glycogen 16%[76.3 µM].
Screening Cc1csc2nc(COc3ccc(NC(=O)C(C)C)cc3)cc(=O)n12 returned GAA glycogen -1%[76.3 µM].
Oc1ccccc1/C=N/Nc1cccc2cccnc12 was read as GAA glycogen 7.9µM*, Luc counter -17%, LMNA splice mod -2%, aGlu spleen mod -12%, GAA inh -11% and N370S GC -13%.
COc1ccc(COC(=O)N/N=C2/C[C@@H](O)[C@@H](O)[C@@H]3[C@@H]4C(=O)N(Cc5ccccc5)C(=O)[C@H]4CC[C@@H]23)cc1 was read as aGlu spleen mod 1%[17.4 µM] and N370S GC 12%[12.8 µM].
`COC(=O)C[C@H]1c2ccccc2C2=C(C[C@@H](C)[C@H]3C(=O)NC(=O)[C@@H]23)N1C(=O)OC` gave Luc counter -12%[7.66 µM], LMNA splice mod -11%[9.22 µM], aGlu spleen mod 16%[17.4 µM] and N370S GC 1%[12.8 µM].
`CCOC(=O)C1CCCN(Cc2nc(N)nc(Nc3ccccc3)n2)C1` (stereo unspecified) gave GAA glycogen 4µM*, Luc counter -1%, LMNA splice mod -13%, aGlu spleen mod 5%, GAA inh inconclusive and N370S GC -12%.
`CC(NC(=O)c1ccc(N(C)C)cc1)c1ccc(F)cc1` (stereo unspecified) gave GAA glycogen -21%, Luc counter 0%, LMNA splice mod -15%[46 µM], aGlu spleen mod 4%, GAA inh 1% and N370S GC 13%.
`Cc1ccc(C(=O)Nc2cc3ccccc3oc2=O)cc1` gave GAA glycogen -3%, Luc counter 8.9µM*, LMNA splice mod inconclusive, aGlu spleen mod 1%, GAA inh 8% and N370S GC 9%.
Screening CC(=O)NC(=S)Nc1ccc(NC(=S)NC(=O)c2cccs2)cc1 returned GAA glycogen -6%[76.3 µM] and N370S GC 8%.
CCc1ccccc1NC(=O)CN1C(=O)COc2ccc(S(=O)(=O)N3CCCCCC3)cc21 was read as GAA glycogen -15%[76.3 µM].
`NS(=O)(=O)c1ccc(N=Nc2nc3[nH]c(=O)[nH]c(=O)c3[nH]2)cc1` gave Luc counter -9%[7.66 µM].
`Cc1ccc(C(=O)n2nc(C)c(S(=O)(=O)N3CCOCC3)c2C)cc1C` gave LMNA splice mod -11%[46 µM].
`O=C(NCCN1CCOCC1)c1ccc2c(c1)N(Cc1ccccc1F)C(=O)c1ccccc1S2` gave GAA glycogen 0%, Luc counter -4%, LMNA splice mod -19%[46 µM], aGlu spleen mod -12%, GAA inh -4% and N370S GC 10µM*.
Screening CCN(CC)S(=O)(=O)c1ccc(N2CCOCC2)c(NC(=O)c2cc(=O)[nH]c3ccccc23)c1 returned GAA glycogen -15%, Luc counter 0%, LMNA splice mod -27%[46 µM], aGlu spleen mod -13%, GAA inh inconclusive and N370S GC 6%.
For COc1cc(CNc2ccc3[nH]c(=O)[nH]c3c2)ccc1OCC(=O)NC(C)(C)C the results were GAA glycogen inconclusive, Luc counter -6%, LMNA splice mod 13%, aGlu spleen mod -3%, GAA inh -3% and N370S GC -8%.
Screening CCOC(=O)c1c(/N=C/c2ccccc2O)sc2c1CCC2 returned GAA glycogen 18µM*, LMNA splice mod -3%, aGlu spleen mod 0%, GAA inh 4% and N370S GC 1%.
Screening O=C(/C=N/O)NCCCCNC(=O)/C=N/O returned aGlu spleen mod 5%[17.4 µM] and N370S GC 9%[12.8 µM].
Cc1cccn2c(=O)c(C=O)c(N3CCCCCC3)nc12 was read as GAA glycogen -2%, Luc counter -5%, LMNA splice mod -4%, aGlu spleen mod -10%, GAA inh -3% and N370S GC 18%.
Screening NC(=O)c1ccccc1N/C=C/C(=O)c1ccccc1 returned GAA glycogen 0%, Luc counter 11µM*, LMNA splice mod 9%, aGlu spleen mod -8%, GAA inh -4% and N370S GC 5%.
`Cc1cc(C)cc(NC(=O)Cc2c(C(=O)O)c(C)cn2C)c1` gave LMNA splice mod -11%[46 µM].
For O=C(Nc1ccc(Cl)cc1)Nc1ccccc1C(=O)O the results were GAA glycogen 12%, Luc counter 13µM*, aGlu spleen mod 0%, GAA inh inconclusive and N370S GC 24%.
C[C@H](N)CCP(=O)(O)O was read as aGlu spleen mod 1% and N370S GC 16%.
For Oc1ccc(Br)cc1C=Nc1cccn2cc(-c3ccccc3)nc12 the results were GAA glycogen inconclusive, Luc counter -25%, aGlu spleen mod -2%, GAA inh 11% and N370S GC 4.5µM*.
O=C(O)c1ccc(N=Cc2c(O)ccc3oc4c(c23)CCCC4)cc1 was read as GAA glycogen -4%, aGlu spleen mod 4% and N370S GC 18%.
`CCCCCCCCCCCCCCCC(=O)NCC(=O)O` gave Luc counter 0%, aGlu spleen mod -1% and N370S GC -12%.
Screening O=C1CC(N(O)c2ccccc2)C(=O)N1c1ccc(Cl)c(Cl)c1 (stereo unspecified) returned GAA glycogen inconclusive, aGlu spleen mod -9% and N370S GC 7%.
N=c1c2c(-c3ccccc3)c(-c3ccccc3)n(Cc3ccccc3)c2ncn1CCO was read as GAA glycogen 5%, Luc counter 1%, LMNA splice mod inconclusive, aGlu spleen mod -19%, GAA inh inconclusive and N370S GC 4µM*.
Screening O=C1Nc2ccccc2/C1=N\N=C\c1ccc(O)c(O)c1 returned GAA glycogen 6.3µM*, aGlu spleen mod -14%, GAA inh -14% and N370S GC -1%.
Screening c1ccc(Nc2nc3ccccc3o2)cc1 returned GAA glycogen -1%, Luc counter 13µM*, LMNA splice mod 3%, aGlu spleen mod 0%, GAA inh inconclusive and N370S GC 21%.
Cc1ccc(/C=C/c2nc3ccccc3[nH]2)cc1 was read as LMNA splice mod -11%[46 µM].
`O=C(c1ccc([N+](=O)[O-])o1)N1CCc2ccccc21` gave GAA glycogen -7%[76.3 µM] and N370S GC 0%.

Screening results: PubChem BioAssay, National Center for Advancing Translational Sciences (NCATS)
